How the values were obtained:
Assay in all cases: DAPPL (digital affinity profiling via proximity ligation, sequencing); 10 mM Tris-HCl pH 7.5, 50 mM NaCl, 1 mM DTT, 4% glycerol, room temperature, 30 min; GST-TFs on glutathione beads, 16-mer random dsDNA library, 0.1% formaldehyde crosslink after washing; high values mean tight binding
FLI1 = target: T1, FLI1 (Homo sapiens, UniProt Q01543 1-452); details: protein: recombinant; tags: N-terminal GST; dsDNA, one strand shown
T1 sequence: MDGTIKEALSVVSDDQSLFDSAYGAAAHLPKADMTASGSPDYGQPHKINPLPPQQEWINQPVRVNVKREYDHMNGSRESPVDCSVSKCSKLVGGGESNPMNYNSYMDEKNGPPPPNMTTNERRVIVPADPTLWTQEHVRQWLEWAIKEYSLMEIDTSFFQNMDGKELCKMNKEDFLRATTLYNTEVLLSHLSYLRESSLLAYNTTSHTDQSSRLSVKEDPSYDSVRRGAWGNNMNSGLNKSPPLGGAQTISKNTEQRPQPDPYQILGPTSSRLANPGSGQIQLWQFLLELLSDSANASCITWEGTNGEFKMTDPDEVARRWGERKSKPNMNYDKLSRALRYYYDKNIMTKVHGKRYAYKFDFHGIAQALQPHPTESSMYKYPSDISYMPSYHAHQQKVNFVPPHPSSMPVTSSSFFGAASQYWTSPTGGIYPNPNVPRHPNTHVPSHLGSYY
Outline: (§1)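 Human transcription factors carrying a GST fusion were produced in yeast, bound to glutathione beads, tagged with DNA barcodes and pooled together with a tag-only sample. Each pool was held with 200 nmole of a random double-stranded 16-mer DNA library in Tris/NaCl/DTT/glycerol buffer for 30 min at room temperature, then washed, crosslinked in 0.1% formaldehyde, proximity-ligated with BsaI/T4 ligase (1 h, 37 °C), PCR-amplified and sequenced on an Illumina NextSeq500. Binding signal is the read frequency of each hexamer for a given factor divided by its frequency in the tag-only sample.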

ELK1 = target: T2, ELK1 (Homo sapiens, UniProt P19419 1-428); details: protein: recombinant; tags: N-terminal GST; dsDNA, one strand shown
T2 sequence: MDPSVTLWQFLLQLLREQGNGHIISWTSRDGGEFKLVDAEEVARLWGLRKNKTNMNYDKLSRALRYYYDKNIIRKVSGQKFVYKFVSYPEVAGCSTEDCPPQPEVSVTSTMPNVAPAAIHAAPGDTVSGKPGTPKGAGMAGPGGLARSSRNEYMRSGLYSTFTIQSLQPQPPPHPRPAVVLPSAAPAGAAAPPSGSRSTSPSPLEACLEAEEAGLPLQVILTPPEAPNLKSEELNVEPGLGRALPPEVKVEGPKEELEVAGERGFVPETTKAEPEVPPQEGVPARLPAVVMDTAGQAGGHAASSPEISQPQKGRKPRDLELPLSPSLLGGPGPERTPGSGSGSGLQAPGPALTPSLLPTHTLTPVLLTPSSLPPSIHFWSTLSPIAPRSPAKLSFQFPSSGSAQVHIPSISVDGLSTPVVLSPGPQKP
Outline: as §1

GABPA = target: T3, GABPA (Homo sapiens, UniProt Q06546 1-454); details: protein: recombinant; tags: N-terminal GST; dsDNA, one strand shown
T3 sequence: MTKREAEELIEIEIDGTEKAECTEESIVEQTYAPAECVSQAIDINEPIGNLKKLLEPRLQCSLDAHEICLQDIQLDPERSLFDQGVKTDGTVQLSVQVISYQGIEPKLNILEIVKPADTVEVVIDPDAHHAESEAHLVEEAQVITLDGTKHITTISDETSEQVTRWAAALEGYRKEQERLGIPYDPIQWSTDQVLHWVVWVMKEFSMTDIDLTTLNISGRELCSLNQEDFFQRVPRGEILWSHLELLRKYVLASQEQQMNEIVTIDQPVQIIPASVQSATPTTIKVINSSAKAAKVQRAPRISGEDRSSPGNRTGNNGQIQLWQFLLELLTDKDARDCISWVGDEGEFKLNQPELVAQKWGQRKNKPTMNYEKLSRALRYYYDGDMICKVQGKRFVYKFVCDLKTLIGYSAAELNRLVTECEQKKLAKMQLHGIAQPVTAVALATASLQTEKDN
Outline: as §1

ERG = target: T4, ERG (Homo sapiens, UniProt P11308 1-479); details: protein: recombinant; tags: N-terminal GST; dsDNA, one strand shown
T4 sequence: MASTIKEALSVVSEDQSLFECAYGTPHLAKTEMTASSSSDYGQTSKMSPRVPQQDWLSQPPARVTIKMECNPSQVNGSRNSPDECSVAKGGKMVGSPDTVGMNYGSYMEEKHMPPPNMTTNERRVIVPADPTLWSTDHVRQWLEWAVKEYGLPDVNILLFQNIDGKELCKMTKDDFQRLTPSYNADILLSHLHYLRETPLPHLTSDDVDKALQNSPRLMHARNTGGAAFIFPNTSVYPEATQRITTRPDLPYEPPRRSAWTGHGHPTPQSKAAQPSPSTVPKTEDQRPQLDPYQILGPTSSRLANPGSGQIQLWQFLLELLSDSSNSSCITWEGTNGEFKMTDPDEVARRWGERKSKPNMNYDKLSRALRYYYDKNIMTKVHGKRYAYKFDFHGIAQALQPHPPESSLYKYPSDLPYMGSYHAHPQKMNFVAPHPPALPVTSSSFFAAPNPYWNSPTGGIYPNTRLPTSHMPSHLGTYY
Outline: as §1

ELF1 = ELF1 (Homo sapiens, UniProt P32519 1-619); details: protein: recombinant; tags: N-terminal GST; dsDNA, one strand shown
Outline: as §1

EHF = target: T5, EHF (Homo sapiens, UniProt Q9NZC4 1-300); details: protein: recombinant; tags: N-terminal GST; dsDNA, one strand shown
T5 sequence: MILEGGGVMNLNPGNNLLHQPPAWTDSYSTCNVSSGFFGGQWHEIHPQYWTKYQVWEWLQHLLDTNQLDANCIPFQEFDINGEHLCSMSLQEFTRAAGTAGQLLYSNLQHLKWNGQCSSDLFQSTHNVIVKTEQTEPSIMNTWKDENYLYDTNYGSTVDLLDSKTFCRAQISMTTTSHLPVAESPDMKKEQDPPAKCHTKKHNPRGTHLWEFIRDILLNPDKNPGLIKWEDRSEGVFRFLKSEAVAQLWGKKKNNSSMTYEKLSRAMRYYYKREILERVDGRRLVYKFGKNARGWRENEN
Outline: as §1

SPI1 = SPI1 (Homo sapiens, UniProt P17947 1-270); details: protein: recombinant; tags: N-terminal GST; dsDNA, one strand shown
Outline: as §1

SPIB = SPIB (Homo sapiens, UniProt Q01892 1-262); details: protein: recombinant; tags: N-terminal GST; dsDNA, one strand shown
Outline: as §1

ELK3 = target: T6, ELK3 (Homo sapiens, UniProt P41970 1-407); details: protein: recombinant; tags: N-terminal GST; dsDNA, one strand shown
T6 sequence: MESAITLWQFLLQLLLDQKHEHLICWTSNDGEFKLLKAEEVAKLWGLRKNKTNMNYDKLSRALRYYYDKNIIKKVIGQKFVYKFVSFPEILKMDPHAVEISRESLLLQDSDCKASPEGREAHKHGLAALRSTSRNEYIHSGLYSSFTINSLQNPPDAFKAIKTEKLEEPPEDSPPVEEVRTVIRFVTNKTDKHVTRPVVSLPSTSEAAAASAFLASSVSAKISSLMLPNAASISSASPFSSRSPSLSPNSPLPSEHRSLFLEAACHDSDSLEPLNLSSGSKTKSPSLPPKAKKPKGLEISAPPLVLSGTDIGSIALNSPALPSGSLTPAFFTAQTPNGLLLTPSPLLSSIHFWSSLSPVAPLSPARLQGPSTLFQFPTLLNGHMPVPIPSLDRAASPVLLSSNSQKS
Outline: as §1

FEV = target: T7, FEV (Homo sapiens, UniProt Q99581 1-238); details: protein: recombinant; tags: N-terminal GST; dsDNA, one strand shown
T7 sequence: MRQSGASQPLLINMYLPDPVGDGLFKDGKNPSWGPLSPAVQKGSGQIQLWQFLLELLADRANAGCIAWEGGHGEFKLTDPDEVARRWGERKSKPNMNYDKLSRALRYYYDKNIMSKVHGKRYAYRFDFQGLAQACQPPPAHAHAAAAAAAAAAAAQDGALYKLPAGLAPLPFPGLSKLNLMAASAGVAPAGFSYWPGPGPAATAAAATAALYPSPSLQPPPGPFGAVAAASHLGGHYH
Outline: as §1

ETV5 = ETV5 (Homo sapiens, UniProt P41161 1-510); details: protein: recombinant; tags: N-terminal GST; dsDNA, one strand shown
Outline: as §1

HSF1 = HSF1 (Homo sapiens, UniProt Q00613 1-529); details: protein: recombinant; tags: N-terminal GST; chain copies: 3; dsDNA, one strand shown
Outline: as §1

SPIC = target: T8, SPIC (Homo sapiens, UniProt Q8N5J4 1-248); details: protein: recombinant; tags: N-terminal GST; dsDNA, one strand shown
T8 sequence: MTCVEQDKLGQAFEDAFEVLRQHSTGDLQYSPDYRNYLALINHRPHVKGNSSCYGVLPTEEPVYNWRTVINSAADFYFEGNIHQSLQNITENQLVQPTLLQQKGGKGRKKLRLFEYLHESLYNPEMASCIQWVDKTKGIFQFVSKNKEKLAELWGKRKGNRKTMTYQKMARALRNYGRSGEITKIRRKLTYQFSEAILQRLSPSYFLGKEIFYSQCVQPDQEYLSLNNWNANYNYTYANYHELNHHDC
Outline: as §1

ELF4 = ELF4 (Homo sapiens, UniProt Q99607 1-663); details: protein: recombinant; tags: N-terminal GST; dsDNA, one strand shown
Outline: as §1

ELK4 = target: T9, ELK4 (Homo sapiens, UniProt P28324-2 1-405); details: protein: recombinant; tags: N-terminal GST; dsDNA, one strand shown
T9 sequence: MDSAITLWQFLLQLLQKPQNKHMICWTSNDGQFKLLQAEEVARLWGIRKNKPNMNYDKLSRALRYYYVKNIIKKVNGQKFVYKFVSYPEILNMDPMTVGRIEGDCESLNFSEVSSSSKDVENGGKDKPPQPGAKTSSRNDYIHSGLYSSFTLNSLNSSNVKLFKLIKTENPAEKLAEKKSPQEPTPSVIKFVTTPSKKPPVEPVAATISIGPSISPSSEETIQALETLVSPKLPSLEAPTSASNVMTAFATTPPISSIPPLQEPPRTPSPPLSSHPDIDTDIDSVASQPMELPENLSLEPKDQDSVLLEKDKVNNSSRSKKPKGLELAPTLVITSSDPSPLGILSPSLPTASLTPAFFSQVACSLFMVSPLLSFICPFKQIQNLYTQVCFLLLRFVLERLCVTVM
Outline: as §1

ETV2 = target: T10, ETV2 (Homo sapiens, UniProt O00321 1-342); details: protein: recombinant; tags: N-terminal GST; dsDNA, one strand shown
T10 sequence: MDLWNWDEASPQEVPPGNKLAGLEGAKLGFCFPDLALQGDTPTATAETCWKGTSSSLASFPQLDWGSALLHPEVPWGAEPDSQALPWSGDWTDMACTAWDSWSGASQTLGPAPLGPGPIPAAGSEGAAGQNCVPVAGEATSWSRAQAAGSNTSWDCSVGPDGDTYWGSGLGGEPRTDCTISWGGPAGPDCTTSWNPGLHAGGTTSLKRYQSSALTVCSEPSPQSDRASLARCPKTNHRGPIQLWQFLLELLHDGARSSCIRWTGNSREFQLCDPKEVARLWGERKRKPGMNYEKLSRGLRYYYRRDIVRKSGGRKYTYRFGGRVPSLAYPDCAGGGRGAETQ
Outline: as §1

ELF3 = target: T11, ELF3 (Homo sapiens, UniProt P78545 1-371); details: protein: recombinant; tags: N-terminal GST; dsDNA, one strand shown
T11 sequence: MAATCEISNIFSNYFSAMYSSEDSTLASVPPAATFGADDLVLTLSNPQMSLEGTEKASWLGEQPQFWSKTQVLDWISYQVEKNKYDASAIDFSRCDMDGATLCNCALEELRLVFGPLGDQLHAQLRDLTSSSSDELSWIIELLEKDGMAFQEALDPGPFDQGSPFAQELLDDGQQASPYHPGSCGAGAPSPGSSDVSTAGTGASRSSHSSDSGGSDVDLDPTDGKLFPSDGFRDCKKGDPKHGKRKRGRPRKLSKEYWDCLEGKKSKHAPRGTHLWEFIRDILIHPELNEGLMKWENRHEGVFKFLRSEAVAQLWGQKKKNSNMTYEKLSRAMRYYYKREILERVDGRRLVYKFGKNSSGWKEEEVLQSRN
Outline: as §1

CRX = CRX (Homo sapiens, UniProt O43186 1-299); details: protein: recombinant; tags: N-terminal GST; dsDNA, one strand shown
Outline: as §1

ETV1 = ETV1 (Homo sapiens, UniProt P50549 1-477); details: protein: recombinant; tags: N-terminal GST; dsDNA, one strand shown
Outline: as §1

Chain of SPIB (Q01892 whole entry): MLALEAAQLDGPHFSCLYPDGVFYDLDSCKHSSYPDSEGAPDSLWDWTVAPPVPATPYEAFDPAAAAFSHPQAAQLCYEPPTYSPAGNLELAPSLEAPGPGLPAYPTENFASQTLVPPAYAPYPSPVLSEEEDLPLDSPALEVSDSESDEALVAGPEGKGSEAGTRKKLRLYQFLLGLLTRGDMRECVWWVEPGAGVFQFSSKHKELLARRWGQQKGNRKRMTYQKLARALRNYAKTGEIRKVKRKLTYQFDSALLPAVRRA
Chain of ELF4 (Q99607 whole entry): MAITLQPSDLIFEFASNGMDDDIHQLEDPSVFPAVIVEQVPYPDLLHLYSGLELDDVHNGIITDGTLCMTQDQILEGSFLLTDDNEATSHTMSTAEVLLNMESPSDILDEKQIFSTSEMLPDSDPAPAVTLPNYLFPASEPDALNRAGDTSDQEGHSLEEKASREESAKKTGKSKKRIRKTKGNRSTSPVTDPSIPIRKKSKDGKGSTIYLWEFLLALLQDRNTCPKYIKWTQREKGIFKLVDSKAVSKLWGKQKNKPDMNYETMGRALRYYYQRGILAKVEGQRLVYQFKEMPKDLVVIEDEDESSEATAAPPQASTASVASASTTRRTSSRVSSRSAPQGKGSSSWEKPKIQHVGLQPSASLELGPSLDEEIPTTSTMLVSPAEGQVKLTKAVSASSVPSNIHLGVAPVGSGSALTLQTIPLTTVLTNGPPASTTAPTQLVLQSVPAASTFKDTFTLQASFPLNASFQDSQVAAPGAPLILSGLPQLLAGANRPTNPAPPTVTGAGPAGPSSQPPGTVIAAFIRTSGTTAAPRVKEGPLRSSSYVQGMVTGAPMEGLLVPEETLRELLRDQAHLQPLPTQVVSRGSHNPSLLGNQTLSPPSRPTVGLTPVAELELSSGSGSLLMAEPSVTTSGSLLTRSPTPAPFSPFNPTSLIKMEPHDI
Chain of ETV1 (P50549 whole entry): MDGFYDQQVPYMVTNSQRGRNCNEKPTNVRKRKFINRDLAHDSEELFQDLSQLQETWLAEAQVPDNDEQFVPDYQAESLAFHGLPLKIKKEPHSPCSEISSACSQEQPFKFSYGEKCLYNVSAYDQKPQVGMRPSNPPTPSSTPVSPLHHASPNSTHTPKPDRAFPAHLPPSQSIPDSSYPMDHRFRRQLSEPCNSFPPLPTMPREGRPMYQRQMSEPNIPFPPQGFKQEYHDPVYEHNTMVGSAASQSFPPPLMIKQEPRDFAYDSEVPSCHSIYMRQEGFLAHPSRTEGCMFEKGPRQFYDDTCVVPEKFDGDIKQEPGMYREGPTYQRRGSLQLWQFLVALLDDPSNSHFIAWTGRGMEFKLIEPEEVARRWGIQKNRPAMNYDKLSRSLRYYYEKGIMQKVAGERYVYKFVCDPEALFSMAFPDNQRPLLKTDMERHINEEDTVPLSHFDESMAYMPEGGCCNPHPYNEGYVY
Chain of ELF1 (P32519 whole entry): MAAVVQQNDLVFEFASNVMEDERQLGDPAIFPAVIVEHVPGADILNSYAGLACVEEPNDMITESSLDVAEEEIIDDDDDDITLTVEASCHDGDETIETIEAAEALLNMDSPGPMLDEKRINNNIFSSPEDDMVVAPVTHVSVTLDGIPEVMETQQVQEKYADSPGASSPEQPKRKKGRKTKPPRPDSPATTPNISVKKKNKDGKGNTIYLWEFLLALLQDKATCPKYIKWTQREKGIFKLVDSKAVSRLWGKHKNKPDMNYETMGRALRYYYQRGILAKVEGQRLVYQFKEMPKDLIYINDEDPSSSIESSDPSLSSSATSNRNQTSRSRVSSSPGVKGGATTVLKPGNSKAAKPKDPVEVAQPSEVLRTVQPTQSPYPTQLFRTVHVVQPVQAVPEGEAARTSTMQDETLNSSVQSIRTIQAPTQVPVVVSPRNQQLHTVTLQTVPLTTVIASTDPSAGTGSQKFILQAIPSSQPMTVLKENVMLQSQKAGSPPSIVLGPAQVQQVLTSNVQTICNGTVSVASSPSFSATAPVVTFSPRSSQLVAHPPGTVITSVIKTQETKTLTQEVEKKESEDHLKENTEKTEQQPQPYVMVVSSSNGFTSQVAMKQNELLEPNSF
Chain of ETV5 (P41161 whole entry): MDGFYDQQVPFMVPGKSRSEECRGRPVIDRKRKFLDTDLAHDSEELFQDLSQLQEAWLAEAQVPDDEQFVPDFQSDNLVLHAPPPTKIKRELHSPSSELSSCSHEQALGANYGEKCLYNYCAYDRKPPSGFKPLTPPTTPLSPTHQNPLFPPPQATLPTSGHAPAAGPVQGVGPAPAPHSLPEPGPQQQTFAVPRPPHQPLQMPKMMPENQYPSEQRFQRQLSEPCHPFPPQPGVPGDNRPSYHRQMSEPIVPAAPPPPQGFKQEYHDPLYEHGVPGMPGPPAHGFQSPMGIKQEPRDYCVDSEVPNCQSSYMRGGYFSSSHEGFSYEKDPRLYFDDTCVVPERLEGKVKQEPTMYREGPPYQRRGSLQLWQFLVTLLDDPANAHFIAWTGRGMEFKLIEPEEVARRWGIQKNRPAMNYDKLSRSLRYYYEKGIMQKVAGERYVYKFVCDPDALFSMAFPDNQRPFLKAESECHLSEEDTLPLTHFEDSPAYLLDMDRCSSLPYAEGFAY
Chain of CRX (O43186 whole entry): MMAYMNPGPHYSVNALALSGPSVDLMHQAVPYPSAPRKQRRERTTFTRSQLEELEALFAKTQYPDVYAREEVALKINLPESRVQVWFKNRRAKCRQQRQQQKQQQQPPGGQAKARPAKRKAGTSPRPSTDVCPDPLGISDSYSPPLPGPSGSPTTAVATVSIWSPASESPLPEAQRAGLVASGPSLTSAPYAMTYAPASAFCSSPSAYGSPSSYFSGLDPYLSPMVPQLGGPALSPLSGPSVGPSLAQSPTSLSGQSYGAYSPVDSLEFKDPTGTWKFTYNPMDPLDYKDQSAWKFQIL
Chain of HSF1 (Q00613 whole entry): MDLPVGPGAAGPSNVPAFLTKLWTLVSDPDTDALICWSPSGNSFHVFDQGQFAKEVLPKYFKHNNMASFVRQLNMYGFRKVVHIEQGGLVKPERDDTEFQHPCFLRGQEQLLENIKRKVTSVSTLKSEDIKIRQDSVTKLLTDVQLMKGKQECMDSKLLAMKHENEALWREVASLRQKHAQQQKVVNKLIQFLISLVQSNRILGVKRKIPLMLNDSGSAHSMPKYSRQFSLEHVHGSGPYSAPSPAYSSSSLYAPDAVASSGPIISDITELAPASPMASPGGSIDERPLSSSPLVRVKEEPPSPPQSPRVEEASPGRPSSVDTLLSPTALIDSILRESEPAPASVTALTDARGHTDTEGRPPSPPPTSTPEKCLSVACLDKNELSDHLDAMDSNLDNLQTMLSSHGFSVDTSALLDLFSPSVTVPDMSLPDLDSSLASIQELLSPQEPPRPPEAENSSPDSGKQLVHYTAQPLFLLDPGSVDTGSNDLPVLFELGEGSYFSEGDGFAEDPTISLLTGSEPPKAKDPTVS

With TTTGCG the binding signal (FLI1) was 1.27 fold enrichment (6-mer frequency, TF over GST control), the binding signal (ELK1) was 1.29 fold enrichment (6-mer frequency, TF over GST control) and the binding signal (GABPA) was 1.26 fold enrichment (6-mer frequency, TF over GST control). For the same sequence, the binding signal (ERG) was 1.14 fold enrichment (6-mer frequency, TF over GST control), the binding signal (ELF1) was 1.27 fold enrichment (6-mer frequency, TF over GST control) and the binding signal (EHF) was 1.19 fold enrichment (6-mer frequency, TF over GST control). For the same sequence, the binding signal (SPI1) was 1.32 fold enrichment (6-mer frequency, TF over GST control), the binding signal (SPIB) was 1.19 fold enrichment (6-mer frequency, TF over GST control) and the binding signal (ELK3) was 1.11 fold enrichment (6-mer frequency, TF over GST control). The binding signal (FEV) was 1.13 fold enrichment (6-mer frequency, TF over GST control), the binding signal (ETV5) was 1.29 fold enrichment (6-mer frequency, TF over GST control) and the binding signal (HSF1) was 1.3 fold enrichment (6-mer frequency, TF over GST control). For the same sequence, the binding signal (SPIC) was 1.37 fold enrichment (6-mer frequency, TF over GST control), the binding signal (ELF4) was 1.21 fold enrichment (6-mer frequency, TF over GST control) and the binding signal (ELK4) was 1.03 fold enrichment (6-mer frequency, TF over GST control). The binding signal (ETV2) was 1.13 fold enrichment (6-mer frequency, TF over GST control), the binding signal (ELF3) was 1.3 fold enrichment (6-mer frequency, TF over GST control) and the binding signal (CRX) was 1.31 fold enrichment (6-mer frequency, TF over GST control). The binding signal (ETV1) was 1.34 fold enrichment (6-mer frequency, TF over GST control).

Source: PMC7862700, “An all-to-all approach to the identification of sequence-specific readers for epigenetic DNA modifications on cytosine”
